The values that follow come from PubChem BioAssay AID1508601 (ICCB-Longwood Screening Facility, Harvard Medical School, 2020).

The whole screen tested about 5,700 compounds, of which about 85 (1%) were called active. No stated cut-off is given here; in the data, active means p53-positive nuclei above about 36% (passing the limit was not always enough); inactive means the rest. What follows is part of a selection rich in actives, with near analogues and random picks from the rest.

Assay [1] is described as follows: nuclear p53 accumulation, HPV+ cells – imaging, p53-positive nuclei imaging, 24 h, 48 h (AID 1508601). The following applies: 24/48 h.
Assay [2] concerns the target Cellular tumor antigen p53 (Homo sapiens) (UniProt P04637). The description is as above. Particulars: 24/48 h, stronger effect = higher value.
Setting [3] is: measured here: cell number at 24 h, Library stock concentration: 10 mM.
[4] abbreviates: measured here: cell number at 48 h, Library stock concentration: 10 mM.
Setting [5] is: Library stock concentration: 10 mM.
The mark [6] stands for this setting: measured here: p53 positive nuclei at 24 h, Library stock concentration: 10 mM.
Setting [7] is: measured here: cell number at 24 h, concentration not given here.
The mark [8] stands for this setting: measured here: cell number at 48 h, concentration not given here.
Setting [9] is: measured here: p53 positive nuclei at 24 h, concentration not given here.

Chain of Cellular tumor antigen p53 (Homo sapiens) (P04637 whole entry, looked up): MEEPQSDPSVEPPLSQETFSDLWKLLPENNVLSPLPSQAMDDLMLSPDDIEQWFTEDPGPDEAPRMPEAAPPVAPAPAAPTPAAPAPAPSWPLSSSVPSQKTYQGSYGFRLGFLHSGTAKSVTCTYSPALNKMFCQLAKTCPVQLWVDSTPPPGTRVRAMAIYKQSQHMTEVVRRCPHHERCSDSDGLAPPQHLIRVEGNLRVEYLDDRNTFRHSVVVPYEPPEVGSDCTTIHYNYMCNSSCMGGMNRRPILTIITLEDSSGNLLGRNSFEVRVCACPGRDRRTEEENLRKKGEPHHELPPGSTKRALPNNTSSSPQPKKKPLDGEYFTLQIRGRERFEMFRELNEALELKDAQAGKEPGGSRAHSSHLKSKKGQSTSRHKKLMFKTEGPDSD

For the compound `Cc1sc2c(c1C)C(c1ccc(Cl)cc1)=NC(CC(=O)Nc1ccc(O)cc1)c1nnc(C)n1-2` (stereo not drawn), the nuclei count, normalised in assay [1] (measured here: cell number at 24 h, Library stock concentration: 80 uM) turned out to be 110%; in assay [1] (measured here: cell number at 24 h, Library stock concentration: 400 uM), 120%; in assay [1] (measured here: cell number at 24 h, Library stock concentration: 2 mM), 113%; in assay [1] (measured here: cell number at 24 h, Library stock concentration: 3.33 mM), 119%; in assay [1] (setting [3]) it was 114%; in assay [1] (measured here: cell number at 48 h, Library stock concentration: 80 uM), 108%. Besides, the nuclei count, normalised in assay [1] (measured here: cell number at 48 h, Library stock concentration: 400 uM) was found to be 119%; in assay [1] (measured here: cell number at 48 h, Library stock concentration: 2 mM), 111%; in assay [1] (measured here: cell number at 48 h, Library stock concentration: 3.33 mM), 117%; in assay [1] (setting [4]) it was 109%. Besides, the p53-positive nuclei, normalised in assay [2] (Library stock concentration: 80 uM) is 0.0544% (inactive); in assay [2] (Library stock concentration: 400 uM), 0.0288% (inactive); in assay [2] (Library stock concentration: 2 mM), 3.49% (inactive); in assay [2] (Library stock concentration: 3.33 mM) it was 3.67% (inactive); in assay [2] (setting [5]), 9.67% (inactive); in assay [2] (measured here: p53 positive nuclei at 24 h, Library stock concentration: 80 uM), 0.123%. The p53-positive nuclei, normalised was found to be 0.712% in assay [2] (measured here: p53 positive nuclei at 24 h, Library stock concentration: 400 uM); 19.6% in assay [2] (measured here: p53 positive nuclei at 24 h, Library stock concentration: 2 mM); 10.4% in assay [2] (measured here: p53 positive nuclei at 24 h, Library stock concentration: 3.33 mM); 46.6% in assay [2] (setting [6]).

Regarding `CCCCC/C=C\C/C=C\C/C=C\C/C=C\CCCC(=O)N[C@@H](CO)C(=O)O`, the nuclei count, normalised in assay [1] (setting [7]) is 108%; in assay [1] (setting [8]) it was 107%. Moreover, the p53-positive nuclei, normalised in assay [2] (concentration not given here) is 0.0364% (inactive); in assay [2] (setting [9]) it was -0.0848%.

As for `C=C(C)[C@@H]1CCC(C)=C[C@H]1c1c(OC)cc(CCCCC)cc1OC`, the nuclei count, normalised was 107% in assay [1] (setting [7]) and 109% in assay [1] (setting [8]). Besides, the p53-positive nuclei, normalised was 0.00281% (inactive) in assay [2] (concentration not given here) and -0.021% in assay [2] (setting [9]).

As to `CCCCC/C=C\C/C=C\C/C=C\C/C=C\CCCC(=O)NC1CC1`, the nuclei count, normalised in assay [1] (setting [7]) and in assay [1] (setting [8]) was 110% throughout. The p53-positive nuclei, normalised in assay [2] (concentration not given here) is -0.0789% (inactive); in assay [2] (setting [9]), -0.0843%.

For `CC1OC(O[C@H]2CC[C@@]3(C)[C@@H](CC[C@@H]4[C@H]3CC[C@]3(C)[C@@H](C5=CC(=O)OC5)CC[C@]43O)C2)CC(O)C1O` (stereo partly drawn), the nuclei count, normalised in assay [1] (measured here: cell number at 24 h, Library stock concentration: 500 nM) was determined as 65.6%; in assay [1] (measured here: cell number at 24 h, Library stock concentration: 1.5 uM), 57.4%; in assay [1] (measured here: cell number at 24 h, Library stock concentration: 4.6 uM) it was 53%; in assay [1] (measured here: cell number at 24 h, Library stock concentration: 13.7 uM), 48.6%; in assay [1] (measured here: cell number at 24 h, Library stock concentration: 41 uM) it was 45.4%; in assay [1] (measured here: cell number at 24 h, Library stock concentration: 123 uM), 41.8%. Moreover, the nuclei count, normalised in assay [1] (measured here: cell number at 24 h, Library stock concentration: 370 uM) worked out at 40.1%; in assay [1] (measured here: cell number at 24 h, Library stock concentration: 1.111 mM) it was 41.7%; in assay [1] (measured here: cell number at 24 h, Library stock concentration: 3.333 mM), 42.7%; in assay [1] (setting [3]), 42.7%; in assay [1] (measured here: cell number at 48 h, Library stock concentration: 500 nM), 46.8%; in assay [1] (measured here: cell number at 48 h, Library stock concentration: 1.5 uM), 37.2%. In addition, the nuclei count, normalised is 33.8% in assay [1] (measured here: cell number at 48 h, Library stock concentration: 4.6 uM); 32.8% in assay [1] (measured here: cell number at 48 h, Library stock concentration: 13.7 uM); 29.8% in assay [1] (measured here: cell number at 48 h, Library stock concentration: 41 uM); 30.1% in assay [1] (measured here: cell number at 48 h, Library stock concentration: 123 uM); 27.4% in assay [1] (measured here: cell number at 48 h, Library stock concentration: 370 uM); 28.3% in assay [1] (measured here: cell number at 48 h, Library stock concentration: 1.111 mM). Also, the nuclei count, normalised stood at 30.1% in assay [1] (measured here: cell number at 48 h, Library stock concentration: 3.333 mM) and 29% in assay [1] (setting [4]). In addition, the p53-positive nuclei, normalised is 1.14% (inactive) in assay [2] (Library stock concentration: 500 nM); 2.17% (inactive) in assay [2] (Library stock concentration: 1.5 uM); 5.96% (inactive) in assay [2] (Library stock concentration: 4.6 uM); 13.9% (inactive) in assay [2] (Library stock concentration: 13.7 uM); 17.9% (inactive) in assay [2] (Library stock concentration: 41 uM); 17.3% (inactive) in assay [2] (Library stock concentration: 123 uM). Also, the p53-positive nuclei, normalised was 15.8% (inactive) in assay [2] (Library stock concentration: 370 uM); 18.6% (inactive) in assay [2] (Library stock concentration: 1.111 mM); 15.3% (inactive) in assay [2] (Library stock concentration: 3.333 mM); 14% (inactive) in assay [2] (setting [5]); 0.0832% in assay [2] (measured here: p53 positive nuclei at 24 h, Library stock concentration: 500 nM); 0.441% in assay [2] (measured here: p53 positive nuclei at 24 h, Library stock concentration: 1.5 uM). The p53-positive nuclei, normalised in assay [2] (measured here: p53 positive nuclei at 24 h, Library stock concentration: 4.6 uM) came out at 2.38%; in assay [2] (measured here: p53 positive nuclei at 24 h, Library stock concentration: 13.7 uM), 2.28%; in assay [2] (measured here: p53 positive nuclei at 24 h, Library stock concentration: 41 uM) it was 1.13%; in assay [2] (measured here: p53 positive nuclei at 24 h, Library stock concentration: 123 uM), 0.939%; in assay [2] (measured here: p53 positive nuclei at 24 h, Library stock concentration: 370 uM), 1.03%; in assay [2] (measured here: p53 positive nuclei at 24 h, Library stock concentration: 1.111 mM) it was 1.24%. Further, the p53-positive nuclei, normalised in assay [2] (measured here: p53 positive nuclei at 24 h, Library stock concentration: 3.333 mM) worked out at 1.62%; in assay [2] (setting [6]), 0.952%.

For `CO[C@H]1[C@H](O)[C@@H](O[C@H]2CC[C@]3(C=O)C4CC[C@]5(C)[C@@H](C6=CC(=O)OC6)CC[C@]5(O)C4CC[C@@H]3C2)O[C@@H](C)[C@@H]1O` (stereo partly drawn), the figures for the nuclei count, normalised in assay [1] (setting [7]) and in assay [1] (setting [8]) were 35.5% and 25.2%, respectively. The p53-positive nuclei, normalised was 50.3% (active) in assay [2] (concentration not given here) and 2.96% in assay [2] (setting [9]).

For the compound `C[C@@H]1O[C@@H](O[C@H]2CC[C@]3(C=O)C4CC[C@]5(C)[C@@H](C6=CC(=O)OC6)CC[C@]5(O)C4CC[C@]3(O)C2)[C@H](O)[C@H](O)[C@H]1O` (stereo partly drawn), the nuclei count, normalised worked out at 35.2% in assay [1] (setting [7]) and 23.7% in assay [1] (setting [8]). Moreover, the p53-positive nuclei, normalised in assay [2] (concentration not given here) is 28.5% (inactive); in assay [2] (setting [9]) it was 2.41%.

Take `O=c1c2cc(F)ccc2ncn1Cc1cn2ccccc2n1`: the nuclei count, normalised in assay [1] (setting [7]) turned out to be 98.7%; in assay [1] (setting [8]), 106%. Besides, the p53-positive nuclei, normalised in assay [2] (concentration not given here) was -0.262% (inactive); in assay [2] (setting [9]), -0.23%.

Turning to `CCCCC/C=C\C/C=C\C/C=C\C/C=C\CCCC(=O)NC`, the nuclei count, normalised in assay [1] (setting [7]) was 104%; in assay [1] (setting [8]), 99.6%. The p53-positive nuclei, normalised in assay [2] (concentration not given here) was 0.0321% (inactive); in assay [2] (setting [9]) it was -0.0963%.
